The campaign covered roughly 310,000 compounds. About 2,600 (0.84%) were called active. Only a selection was taken, and actives are over-represented in it overall. A number with no mark means an inactive call.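 Rule for the calls: active = fluorescence ratio B-score at or below minus 3 SD of library scores, with starting-brightness B-score within 2 SD (cut at about -4.2 in these data); inactive = the rest.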
Biological target: Inward rectifier potassium channel 2 (Mus musculus) (UniProt P35561)
Assay: inhibitors of mouse Kir2.1 inward-rectifier potassium channel (AID 1672);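 note: channel flux triggered by added potassium and thallium sulfate stimulus; B-score of peak minus minimum fluorescence over baseline after thallium stimulus; more negative B-score means stronger Kir2.1 block with less thallium influx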
Details: HEK293-Kir2.1, FluxOR thallium flux fluorescence; at 10 µM; hits give low values

Sequence of Inward rectifier potassium channel 2 (Mus musculus) (P35561 whole entry, looked up): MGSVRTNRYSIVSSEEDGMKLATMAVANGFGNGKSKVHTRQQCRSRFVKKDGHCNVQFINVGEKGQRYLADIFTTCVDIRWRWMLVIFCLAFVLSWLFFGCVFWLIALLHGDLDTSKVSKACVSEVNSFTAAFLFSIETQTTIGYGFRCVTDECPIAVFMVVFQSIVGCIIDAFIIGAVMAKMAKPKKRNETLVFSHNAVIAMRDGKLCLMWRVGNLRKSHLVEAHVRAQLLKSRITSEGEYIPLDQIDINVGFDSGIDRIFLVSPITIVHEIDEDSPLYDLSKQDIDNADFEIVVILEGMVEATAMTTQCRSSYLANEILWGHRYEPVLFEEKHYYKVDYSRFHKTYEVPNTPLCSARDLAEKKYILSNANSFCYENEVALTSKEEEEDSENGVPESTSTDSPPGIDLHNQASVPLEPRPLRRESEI

Row | SMILES | B-score
1 | C/C(=N\NC(=O)COc1ccc(C)cc1[N+](=O)[O-])c1ccc2c(c1)OCCO2 | 0.54
2 | O=C(COC(=O)c1ccc(F)cc1)Nc1nc2ccc([N+](=O)[O-])cc2s1 | -0.31
3 | CC(=O)N1CCN(C(=O)c2cc(-c3ccc(C)o3)nc3ccccc23)CC1 | 0.63
4 | CCOC(=O)c1c(C)[nH]c(C)c1S(=O)(=O)NCCCc1ccco1 | -4.22 (active)
5 | Cn1c(SCC(=O)N2CCCc3ccccc32)nc2ccccc2c1=O | -6.03 (active)
6 | Cc1cc(C)c(-c2csc(NC(=O)CCCc3nc4ccccc4c(=O)[nH]3)n2)c(C)c1 | 0.9
7 | CC(C)(C)C(=O)Cn1c(NCCO)nc2ccccc21 | -0.4
8 | COc1cccc(CC2(CO)CCCN(CC3=Cc4cc(OC)ccc4OC3)C2)c1 (configuration not stated) | 0.68
9 | CCOC(=O)C(C)Sc1nnc(CSc2nc3nc(C)cc(C)n3n2)o1 (configuration not stated) | 0.45
10 | Cc1ccc(S(=O)(=O)NCCC(=O)NNC(=O)C2COc3ccccc3O2)cc1 (configuration not stated) | -0.97
11 | O=C(NCCC1CCCCN1S(=O)(=O)c1ccc(Cl)cc1)C(=O)NCc1ccco1 (configuration not stated) | 0.39
12 | COCCNCCOCCOc1cccc(OC)c1 | -0.8
13 | CCCCCCCCCCOC(=O)Cn1c(COc2ccc(C)cc2)[n+](C)c2ccccc21 | -17.5 (active)
14 | CCS(=O)(=O)c1cc([N+](=O)[O-])c(Sc2ccccc2N)s1 | 0.71
15 | Cc1ccc2nc(N3CCN(C(=O)c4ccco4)CC3)sc2c1 | -0.26
16 | Cc1ccn2c(=O)nc(SCC(=O)NCc3ccc4c(c3)OCO4)nc2c1 | -1.61
17 | CCC(C)N(C(=O)COC(=O)c1nc(Cl)ccc1Cl)C1CCS(=O)(=O)C1 (configuration not stated) | -0.16
18 | CCN(CC(=O)Nc1cc(Cl)ccc1C)C(=O)CN1C(=O)NC2(CCCC2)C1=O | -1.31
19 | Cc1cccc(CN2CCC(CNC(=O)Nc3ccc(F)c(Cl)c3)CC2)c1 | -4.23 (active)
20 | Cc1ccc2nc(NC(=O)C3CSC4(C)CCC(=O)N34)sc2c1 (configuration not stated) | -0.28
21 | Cn1c(SCC(=O)c2ccccc2)ncc(C(=O)Nc2ccc(F)cc2)c1=O | 1.98
22 | Cc1ccc(C)c(OCCC(=O)OCC(=O)NC(=O)NCc2ccccc2)c1 | -1.35
23 | CCCCOc1ccc(CSC(=N)N)cc1[N+](=O)[O-] | -5.22 (active)

Row | SMILES | B-score
24 | CCOc1ccc(S(=O)(=O)N2CCC(C(=O)OCc3ccc(OC)cc3)CC2)cc1 | -1.22
25 | Cc1ccc(OCCCn2c(=O)oc3ccccc32)cc1 | -1.92
26 | CC(C)(c1ccccc1)c1ccc(OCCN)cc1 | -6.43 (active)
27 | O=C(Cc1c[nH]c2ccccc12)OCCOC(=O)Cc1c[nH]c2ccccc12 | -7.97 (active)
28 | CC(=O)Nc1ccc(NC(=O)CSC2=NS(=O)(=O)c3ccccc3N2)cc1 | 1.78
29 | CCOC(=O)c1c(C)oc2cc(Sc3ccccc3)c(O)c(O)c12 | 1.87
30 | COc1ccccc1S(=O)(=O)c1c(C)cc(C)[nH]c1=O | -1.21
31 | S=C(NCCc1ccccc1)NCc1ccccc1Cl | -2.33
32 | CCOc1ccc(NC(=O)COc2ccc(C(=O)N3CCC(C(N)=O)CC3)cc2OC)cc1 | 1.65
33 | CC(=O)Nc1ccc(C(=O)NNC(=O)CCCCC(=O)NNC(=O)c2ccc(NC(C)=O)cc2)cc1 | 0.27
34 | C[C@H](NC(=O)OC(C)(C)C)c1nnc(SCC(N)=O)o1 | -0.34
35 | CN1CCN(CCCCOc2ccccc2-c2ccccc2)CC1 | -6.95 (active)
36 | CC(C)(C)S(=O)(=O)c1ccccc1-c1noc(-c2ccccc2)c1C(N)=O | -0.65
37 | CC1CCc2[nH]c3ccc(C(=O)N(C)CC(=O)Nc4cccc(F)c4)cc3c2C1 (configuration not stated) | -0.84
38 | COc1cc(C(=O)N(C)Cc2cccc(OC)c2OC)ccc1OCC(=O)Nc1cccc(C(F)(F)F)c1 | 1.36
39 | CN(Cc1ccccc1F)C(=O)C(Cc1ccccc1)NC(=O)c1ccccc1 (configuration not stated) | -1.09
40 | CC1(C)CC(N2CCN(C(c3ccccc3)c3ccccc3)CC2)=CC(=[N+]2CCCCC2)C1 | -9.72 (active)
41 | Cc1ccc(Nc2c3c(nc4ccccc24)CCC3)cc1 | -15.2 (active)
42 | CC(O)C(NS(=O)(=O)c1ccc(Cl)cc1)C(=O)OCc1cc([N+](=O)[O-])cc2c1OCOC2 (configuration not stated) | -0.06
43 | COc1ccc(C)cc1NC(=O)CSc1nnc2ccc(-c3ccccn3)nn12 | 0.98
44 | CC(OC(=O)CCCc1c[nH]c2ccccc12)C(=O)Nc1ccc(S(N)(=O)=O)cc1 (configuration not stated) | -0.01
45 | Cc1ccc(CN2CCN(c3ccccc3Cl)CC2)o1 | -1.98
46 | CCCCOC(=O)Cn1c(=N)n(CCN(CC)CC)c2ccccc21 | 1.01

Row | SMILES | B-score
47 | CCCCCCCCCCOC(=O)Cn1c(COc2cccc(OC)c2)[n+](C)c2ccccc21 | -8.13 (active)
48 | CCn1c(SC(C)C(=O)Nc2ccc(N3CCOCC3)cc2)nnc1-c1ccco1 (configuration not stated) | -1.79
49 | COc1cc(S(=O)(=O)N2CCN=C2c2ccccc2)ccc1Cl | -5.41 (active)
50 | COCC(C)NCc1cc(Br)ccc1OC (configuration not stated) | 1.7
51 | CCNC(=S)Nc1cccc(Cl)c1C | 0.45
52 | CCn1cc(CN2CCC(C(=O)Nc3cccc(-c4cccc(Cl)c4)c3)CC2)cn1 | -6.62 (active)
53 | CCN1CCN(CCNC(=O)c2ccc3c(c2)NC(=O)/C(=C\c2ccc(OC)c(OC)c2)S3)CC1 | -0.6
54 | Cn1c(CCCOc2ccc(Cl)cc2Cl)n[nH]c1=S | 1.02
55 | CCn1c2ccccc2c2cc(NC(=O)CNC)ccc21 | -5.93 (active)
56 | Cc1cc(C(=O)CSc2nc(N)cc(=O)[nH]2)c(C)n1CCc1ccc(Cl)cc1 | -0.26
57 | Cc1nn(C)cc1C(=O)c1ccccc1 | 0.22
58 | O=S(=O)(Nc1cccc(-c2ccc(N3CCOCC3)nn2)c1)c1ccc(Cl)c(Cl)c1 | 0.82
59 | COc1cccc(CN(C)CC(=O)Nc2ccccc2C(=O)Nc2ccccc2)c1 | 0.2
60 | Cc1cc(C)c(C)c(S(=O)(=O)Nc2cccnc2)c1C | -0.73
61 | O=C(Cc1ccccc1)NCc1ccc(F)cc1 | 0.8
62 | CN(CC(=O)Nc1cccc(F)c1)C(=O)C1=COCCO1 | -0.96
63 | Cc1ccc2[nH]c3c(c2c1)CN(C(=O)CN1CCN(c2ccccc2)CC1)CC3 | 0.62
64 | Cc1nc2ccc(C(=O)N(C)CC3CCCN(CCc4ccc(Cl)cc4)C3)cc2[nH]1 (configuration not stated) | -1.32
65 | CC(C)(C)NCCCOc1ccc(Cl)cc1C(C)(C)C | -3
66 | Cc1cccc(C(=O)NCC(=O)OCC(=O)N2CC3(C)CC2CC(C)(C)C3)c1 (configuration not stated) | 1.23
67 | CC1CCN(C(=O)COC(=O)c2cc(S(=O)(=O)N3CCOCC3)ccc2Cl)CC1 | -1.43
68 | O=C(NCCCc1ccccc1)C(=O)NCC1OCCN1S(=O)(=O)c1ccccc1 (configuration not stated) | 0.45
69 | COc1ccc(CC(=O)NC(C)CCc2ccccc2)cc1 (configuration not stated) | -1.96

Row | SMILES | B-score
70 | CC(Nc1nc(N2CCN(CCO)CC2)nc2ccccc12)c1ccccc1 (configuration not stated) | -0.6
71 | CCCOc1ccc(C2c3c(oc4cc(C)c(C)cc4c3=O)C(=O)N2CCCN2CCOCC2)cc1 (configuration not stated) | 0.6
72 | Nc1ccccc1Sc1ccc(C(F)(F)F)cc1[N+](=O)[O-] | -2.03
73 | CCOc1ccc(S(=O)(=O)N2CCN=C2Cc2ccccc2)cc1C | -3.8
74 | Clc1ccc(-c2cc(-c3ccccn3)on2)c(Cl)c1 | 0.99
75 | CCOc1ccc(CCNC(=O)COC(=O)c2ccc(F)c(S(=O)(=O)N3CCOCC3)c2)cc1OCC | 0.3
76 | O=C(Nc1cnn(Cc2ccc(Cl)cc2)c1)C1CCCC1 | -1.43
77 | Cc1[nH][nH]c(=O)c1C(c1ccc2c(c1)OCO2)c1c(C)[nH][nH]c1=O | -0.12
78 | Cc1cc(C)nc(SCc2nnc(SCC(=O)OC3CCCCC3)o2)n1 | -6.39 (active)
79 | COc1ccccc1NS(=O)(=O)c1ccc(C)c(C(=O)NCC(c2ccco2)N(C)C)c1 (configuration not stated) | -0.98
80 | CC(C)c1ccc(N2CCN(C(=O)c3ccccc3NC(=O)/C=C(\C(=O)O)c3ccccc3)CC2)cc1 | -8.79 (active)
81 | COc1ccc(S(=O)(=O)N2CCCCC2)cc1NC(=O)c1cc([N+](=O)[O-])ccc1N1CCOCC1 | -0.55
82 | OC(CNCCc1ccc(Cl)cc1Cl)COc1ccccc1 (configuration not stated) | -5.54 (active)
83 | Cc1ccc2nc3n(c(=O)c2c1)CCC3 | -2.3
84 | CC1(C)C/C(=N/Nc2ccc([N+](=O)[O-])cc2[N+](=O)[O-])C(C)(C)O1 | -0.99
85 | COc1ccccc1CCNS(=O)(=O)c1cc2c3c(c1)C(C)C(=O)N3CCC2 (configuration not stated) | -5.71 (active)
86 | O=C(c1cc(-c2ccco2)nc2ccccc12)N(Cc1nnc(-c2ccc(Cl)cc2)o1)C1CC1 | -1.19
87 | Cc1ccc(NC(=O)c2cnc(SCC(=O)NCC3CCCO3)n(C)c2=O)cc1 (configuration not stated) | 0.42
88 | COc1ccc2c(c1)CCNC2Cc1ccc(OC)c(O)c1 (configuration not stated) | 1.91
89 | Cc1ccc(-c2csc(NC(=O)C3=COCCO3)n2)cc1C | 0.03
90 | O=Cc1ccc(Oc2cccc(C(F)(F)F)c2)nc1 | 0.35
91 | CC(C)(C)N(CC#CCC(O)(c1ccccc1)C1CCCC1)CCO (configuration not stated) | -0.14
92 | Cc1csc(NC(=O)CSc2nc(=O)n(CCCN(C)C)c3c2CCC3)n1 | 1.14

From PubChem BioAssay AID1672 (Johns Hopkins Ion Channel Center, 2009)
